Screens from PubChem BioAssay.
Tg IFNy HTS = T. gondii growth inhibition under IFN-gamma. activity change, negative = inhibition, % (no concentration beside the values). AID 1259416. Toxoplasma gondii growth in IFN-gamma-treated host cells; hits give low values. hit rate 3.8% among 69,000; in the data active = activity change below about -70%, passing the limit was not always enough;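 note: host cells are HeLa cells infected with Toxoplasma gondii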
Numbers without * were called inactive; i = inactive; ! = not active in a repeat. The full list was thinned out, with hits kept by preference.

SMILES	Tg IFNy HTS
Cc1cn(CCNC(=O)C(c2cccc(F)c2)N(C)C)nn1 (configuration not stated)	4.0
CC(C)(C)c1csc(=S)n1CCc1ccc(Cl)cc1	-87.4*
COc1ccc(CC(=O)NC(/N=C(\NC#N)Nc2cccc3ncccc23)C(C)(C)C)cc1OC (configuration not stated)	9.8
Cc1cc2cc3c(cc2n2c(=O)n(Cc4ccccn4)nc12)OCO3	-44.7
C=CCO[C@H]1CC[C@@H]2[C@H]1OCCN2C(=O)C1=CCCCC1	-45.0
CCCCCCCCCCCCCCCCCCCCCCCCC(=O)O	0.4
Cc1ccc(-c2nnc(-c3ccccc3)n2-c2ccc(C)cc2)cc1	-3.0
Cc1nc(-c2ccc(F)cc2)sc1CCNS(=O)(=O)c1ccccc1Cl	48.1
C[C@H](CO)N1C[C@H](C)[C@H](CN(C)Cc2ccc(-c3ccccc3)cc2)Oc2ccc(N(C)C)cc2CC1=O	-82.8*
CCOC1COC2(CCN(S(=O)(=O)c3cn(C)cn3)CC2)C1 (configuration not stated)	11.9
CC(=O)Nc1ccc(C(=O)N2CCCCC2)cc1	7.6
CCN1CCCc2cc(CN(C3CCCC3)S(=O)(=O)c3ccc4[nH]c(=O)ccc4c3)ccc21	-86.5*
CCCC(=O)N1CCCC1c1ncc(C(=O)Nc2ccccc2OC)c(C)n1 (configuration not stated)	-7.9
COCC(=O)N1CCC2(CC1)CC(N(C)Cc1ccco1)CO2 (configuration not stated)	-46.9
O=C(Nc1ccccc1F)c1c(O)c2cccnc2n(-c2cccc(F)c2)c1=O	24.6
COCCC(=O)C1CC2(CO1)CN(C(=O)c1ccccc1)c1ccccc12 (configuration not stated)	153.9
C[C@H](CO)N1C[C@H](C)[C@H](CN(C)C(=O)NC2CCCC2)Oc2cc(-c3cncnc3)ccc2S1(=O)=O	43.7
Cc1cnn(Cc2nc(-c3ccc(NC(=O)c4ccc(Cl)s4)cc3)oc2C)c1	63.2
Cc1nc2sc3c(c2c(=O)[nH]1)CCC3	10.6
CCOc1ccc(CNc2nc(-c3nnc(-c4cccc(C)c4)o3)nc3ccccc23)cc1	-16.1
CCN1c2cc(C)ccc2-n2cccc2C12CCN(C(=O)Nc1ccc(C)cc1)CC2	-74.9*
C[C@]12CC[C@@H]3c4ccc(O)cc4CC[C@H]3[C@@H]1CCC2=O	-76.5*!
Cc1cc(C)cc(NC(=O)C(=O)NCCc2sc(-c3ccccc3)nc2C)c1	-12.2
Nc1[nH]nc2nnc(-c3c(-c4ccccc4)nn4ccccc34)cc12	-44.9
CCc1ccccc1NC(=O)c1c(O)c2cccnc2n(-c2ccc(F)cc2)c1=O	-79.5*
SMILES	Tg IFNy HTS
Cc1cccc(NC(=O)CC(=O)NCCCn2ccnc2)c1C	303.5
Cn1c(=O)c2c(-c3ccc(F)cc3)cc(-c3cccc(F)c3)nc2n(C)c1=O	-10.0
O=C(Nc1ccc(F)c(Cl)c1)c1c(O)c2ccccc2[nH]c1=O	-11.8
CCCc1c(-c2nc(-c3ccc(C(C)(C)C)cc3)no2)cnn1-c1ccccc1	-96.8*
Cc1cc(C(=O)NCC2CCN(C)C2)c(NC(=O)C(C)(C)C)s1 (configuration not stated)	-7.2
Cc1cc(C)c2cc(C(=O)NCCNc3ccc(C(F)(F)F)cn3)[nH]c2c1	-43.2
Cn1cncc1-c1nccn1CCCN1CCOCC1	-8.4
Cc1cc(-n2nnc(C(=O)N3CCC(N4CCCCC4)CC3)c2-c2ccncc2)ccc1F	6.5
COc1ncc(C(=O)N2Cc3cnc(C(C)(C)C)nc3C2)cn1	2.5
CN1CCN(C(=O)C2CC=CC2)Cc2cccnc21	47.1
Cc1noc(C)c1CN(C)Cc1ccc(S(C)(=O)=O)cc1	8.7
CCN1C(=O)CC(c2ccncc2)C12CCN(Cc1nccs1)CC2 (configuration not stated)	0.3
COc1cc(C(=O)NCCCn2ccnc2C)nc(OC)n1	-11.3
Cc1c(C(=O)N2CC(C)CC(C)C2)oc2ccc3c(c12)C(=O)CC1(CCCCC1)O3 (configuration not stated)	-51.3
CCCCCOc1ccc(C(O)C(CN2CCCC2)c2ccccc2)cc1 (configuration not stated)	-91.2*
CCOc1ccc(C2c3[nH]c4ccccc4c3CCN2C(=O)COC)cc1 (configuration not stated)	i
O=c1c(O)cccc2cc(O)c(O)c(O)c12	12.1
COc1ccc(OC)c(CN(C(=O)c2ccc(C)cc2)C2(C(=O)NCc3ccccc3)CCN(C(C)=O)CC2)c1	-4.1
Cc1cnn(Cc2nc(-c3ccc(NC(=O)c4ccc(C#N)cc4)cc3)oc2C)c1	-52.0
COc1ccccc1-c1nnc(CC(=O)O)o1	-24.2
Cc1ccc(CN(C)Cc2cnn3cccnc23)o1	-45.4
O=C(CC1COCCN1)NCCN1N=C(c2ccccc2)CCC1=O (configuration not stated)	9.8
CC[C@@]1(O)C(=O)OCc2c1cc1n(c2=O)Cc2c-1nc1cc(F)c(C)c3c1c2[C@@H](N)CC3	-86.2*
Cc1c(Cl)cccc1NC(=O)CN1C(=O)CCc2cc(S(=O)(=O)N3CCCCC3C)ccc21 (configuration not stated)	-69.9
Cc1cc(C)n(Cc2nc(-c3ccc(NC(=O)c4ccc(N(C)C)cc4)cc3)oc2C)n1	66.5
SMILES	Tg IFNy HTS
Cc1onc(-c2ccccc2)c1CNC(=O)C1CCN(c2nccc(C(F)(F)F)n2)CC1	-66.2
COc1ccccc1CNC(=O)c1c(O)c2cccnc2n(-c2cccc(F)c2)c1=O	234.3
Cc1ccc(-c2nc(Cn3nnc(C(=O)Nc4cccc(Cl)c4)c3C)c(C)o2)cc1	196.3
O=C1NCC2(CCCN(C(=O)C3CCN(Cc4ccco4)CC3)C2)O1 (configuration not stated)	-2.0
O=C(Cc1ccncc1)N1C[C@@H]2N[C@H](C1)C2c1ccc(/C=C/c2ccccc2)cc1 (some centres not stated)	0.6
Cc1cccc(Nc2ncnc3ccccc23)c1	-51.0
CC(C)(C)c1cc(-c2cc(C(C)(C)C)c(O)c(C(C)(C)C)c2)cc(C(C)(C)C)c1O	14.5
Cc1ccc(OCC(=O)NCCc2sc(-c3ccc(F)cc3)nc2C)cc1	-24.4
COC(=O)c1ccccc1NS(=O)(=O)c1cc2c3c(c1)CCN3C(=O)CC2	116.8
N#CC(C#N)=C(N)/C(C#N)=C/c1cc(O)c(O)c(O)c1	-7.0
CC[C@@H](C(=O)[C@@H](C)[C@@H](O)[C@H](C)[C@@H]1O[C@@H]([C@@H](CC)C(=O)O)CC[C@@H]1C)[C@H]1OC2(C=C[C@@H](O)[C@]3(CC[C@@](C)(C4CC[C@](O)(CC)[C@H](C)O4)O3)O2)[C@H](C)C[C@@H]1C (some centres not stated)	-83.8*
C[C@@H]1CN([C@H](C)CO)C(=O)c2cc(-c3ccncc3)cnc2O[C@@H]1CN(C)C(=O)CN1CCOCC1	-28.5
Cc1cccc(-c2nn3c(c2-c2ccnc4ccc(C(N)=O)cc24)CCC3)n1	-78.4*
CCn1nnc2c(NCCSc3c[nH]c4ccccc34)ncnc21	3.0
CCC1=NOC(CN2CCOc3c(O)cc(-c4nc(C)cnc4C)cc3C2)C1 (configuration not stated)	2.9
CCc1nc(OCC(=O)Nc2cc(Cl)ccc2Cl)c2ccccc2n1	-38.5
Cc1oc(-c2ccc(NC(=O)/C=C/c3ccccc3)cc2)nc1Cn1cccn1	-86.9*
CC1Cc2ccccc2N1c1ncnc2c1nnn2Cc1ccccc1Cl (configuration not stated)	-94.3*
CCOC(=O)C1CCN(C(=O)c2ccc(-c3csc(C4CC4)n3)cc2)CC1	159.7
